High-throughput results from PubChem BioAssay.
BaF3 parental: parental Ba/F3 cell viability inhibition, counter-screen for JAK2V617F inhibitor project, murine pro-B, CellTiter-Glo luminescence; CellTiter-Glo ATP luminescence; inhibition, % at 5.6 µM; 220,000 compounds, 1.1% hits;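 active means inhibition above a per-campaign cutoff, the mean inhibition of all tested compounds plus 3 SD, cut at about 27% in these data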
aSyn UTR inh: MLPCN primary screen, SNCA 5' untranslated region. inhibition, % (tested at 7.5 µM). alpha-synuclein 5'UTR reporter, inhibitor activity. 300,000 compounds, 0.82% hits; in the data active means inhibition above about 60%; inconclusive means no clear call, values can overlap the other calls;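 further: H4 neuroglioblastoma cells stably carrying SNCA 5'UTR luciferase fusion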
KLF5 inhibitor: KLF5 expression inhibitors, primary screen, DLD-1 cells, luminescence; inhibition, % at 5 µM; 290,000 compounds, 0.23% hits; DLD-1 KLF5 promoter-luciferase reporter; AID 1700, 2009;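 active means inhibition above a per-plate limit of that plate's mean compound inhibition plus 3 SD, cut at about 60% in these data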;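 further: higher means less KLF5 promoter-driven luciferase light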
IEC-6 cytotox: cytotoxicity in IEC-6 intestinal epithelial cells, primary screen, cytotoxicity control for KLF5 inhibitor project, cell-based, luminescence | IEC-6 cytotoxicity, luminescence viability | inhibition, % at 5 µM | 290,000 compounds, 0.78% hits; in the data active means inhibition above about 22%
Ba/F3 V617F tox: reduced viability of JAK2V617F-dependent Ba/F3 cells, primary screen, JAK2V617F inhibitor project, cell-based, Ba/F3 EpoR-JAK2V617F, luminescence | ATP luminescence | inhibition, % at 5.6 µM | 220,000 compounds, 1.1% hits;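 active means inhibition above the campaign mean plus 3 SD over all tested compounds, cut at about 24% in these data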;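 further: cytokine-independent growth of Ba/F3 cells driven by EpoR plus mutant JAK2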
APP 5UTR inh: inhibitors of APP translation via 5'UTR reporter, primary screen, APP 5'UTR luciferase, SH-SY5Y cells; SH-SY5Y APP 5'UTR-luciferase reporter, luminescence; inhibition, % at 2 µM; 190,000 compounds, 0.82% hits; AID 1285, 2008;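 active means inhibition above a set limit, derived from the sample mean plus 3 SD, cut at about 45% in these data; inconclusive means one replicate passes the limit while the other fails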
BaF3 tox 2: parental Ba/F3 cell viability inhibition, counter-screen for JAK2V617F inhibitor project, murine pro-B, CellTiter-Glo luminescence; 580 compounds, 31% hits; shares compounds with Ba/F3 V617F tox; inhibition, % at 5.6 µM; cells kept alive by added IL-3;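 active means cell growth inhibition above the hit limit set in the earlier mutant JAK2 cell screen, cut at about 27% in these data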
JAK2V617F conf: viability loss in Ba/F3 EpoR-JAK2V617F cells, confirmation, JAK2V617F inhibitor project, cell-based, luminescence, triplicate; shares compounds with Ba/F3 V617F tox; CellTiter-Glo luminescence; inhibition, % at 5.6 µM; 580 compounds, 66% hits;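 active means mean inhibition above the hit cutoff derived in the earlier primary screen, cut at about 25% in these data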;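 further: higher means lower luminescence from reduced cell ATP and viability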
Each line names hits and unclear results; the compound was inactive in the other large screens (follow-up assays come after a bar, where shown). Only some compounds are listed: those with a hit (about 2.1% of all), similar ones and a draw of the others.

Cc1nc([N+](=O)[O-])c(Sc2nc3ccccc3n2C)n1Cc1ccccc1	Ba/F3 V617F tox 28.2 | BaF3 tox 2 inactive | JAK2V617F conf 91.5
COc1ccc(-n2nnnc2S(=O)(=O)CC(=O)N2CCCCC2)cc1	Ba/F3 V617F tox 26.9 (no result: aSyn UTR inh) | BaF3 tox 2 inactive | JAK2V617F conf 87.9
Cc1ccc(S(=O)(=O)NCc2ccc(C(=O)N(C)CCC#N)cc2)cc1	Ba/F3 V617F tox 92.8 (no result: APP 5UTR inh) | BaF3 tox 2 inactive | JAK2V617F conf inactive
Cc1ccc(-n2c(C)cc(/C=C3\SC(=O)NC3=O)c2C)cc1	none (no result: BaF3 parental, Ba/F3 V617F tox, APP 5UTR inh)
O=C(CCl)N(c1ccc(Cl)cc1)c1c[nH]c2ccccc12	Ba/F3 V617F tox 72 | BaF3 tox 2 73 | JAK2V617F conf 99
CCn1nc(C)c(CN2CCCCC2C(=O)Nc2ccc(Oc3cccnc3)cc2)c1C (centres undefined)	none (no result: BaF3 parental, Ba/F3 V617F tox, APP 5UTR inh)
CCN1C(=O)c2ccc(C(=O)Nc3ccc(O)cc3C)cc2C1=O	none (no result: BaF3 parental, Ba/F3 V617F tox, APP 5UTR inh)
COc1ccc(Cl)c(Cn2c(NCc3ccco3)nc3c2c(=O)n(C)c(=O)n3C)c1	Ba/F3 V617F tox 37.4 (no result: aSyn UTR inh) | BaF3 tox 2 82.8 | JAK2V617F conf 61.8
Nc1[nH]n(-c2ccccc2)c(=O)c1N=Nc1ccc2c(c1)OCO2	Ba/F3 V617F tox 27 (no result: APP 5UTR inh) | BaF3 tox 2 57 | JAK2V617F conf 44
CCCC(=O)Nc1ccc(Cl)c(NC(=O)c2cccnc2)c1	Ba/F3 V617F tox 60.1 | BaF3 tox 2 inactive | JAK2V617F conf inactive
Cn1cc(CNCc2cn[nH]c2-c2ccc(F)cc2)c(-c2ccc3c(c2)OCCO3)n1	none
Cn1c(N)c(C(=O)COC(=O)CSc2ccccc2)c(=O)n(C)c1=O	none
N#Cc1ccsc1NC(=O)CN1C(=O)NC2(CCCCC2)C1=O	none (no result: BaF3 parental, Ba/F3 V617F tox, APP 5UTR inh)
O=C(Nc1ccccc1C(=O)O)c1ccc(Br)o1	Ba/F3 V617F tox 24 | BaF3 tox 2 inactive | JAK2V617F conf inactive
c1ccc(CCNc2nc(-c3ccccn3)nc3ccccc23)cc1	Ba/F3 V617F tox 58.0 (no result: APP 5UTR inh) | BaF3 tox 2 inactive | JAK2V617F conf 88.0
COc1cccc(/C=N/Nc2nc3ccccc3[nH]2)c1O	Ba/F3 V617F tox 77.2 (no result: APP 5UTR inh) | BaF3 tox 2 59.0 | JAK2V617F conf 88.8
COCCNC(=O)CN(C(=O)c1ccc(N2CCCC2)nc1)c1ccccc1	Ba/F3 V617F tox 63.6 (no result: aSyn UTR inh) | BaF3 tox 2 inactive | JAK2V617F conf inactive
O=[N+]([O-])c1ccc2[nH]nc(-c3ccccc3)c2c1	none
COc1ccc(NC(=O)/C(C#N)=C\c2cc(C)n(-c3ccc4c(c3)OCO4)c2C)cc1	Ba/F3 V617F tox 29.7 | BaF3 tox 2 72.9 | JAK2V617F conf 92.6
O=S(=O)(NCc1ccc(F)cc1)c1ccc(-c2cnc(C3CC3)o2)cc1	none (no result: BaF3 parental, Ba/F3 V617F tox, APP 5UTR inh)
CCCCn1c(N)c(N(CCOC)C(=O)c2cccc(S(=O)(=O)N(CC)c3ccccc3)c2)c(=O)[nH]c1=O	none (no result: BaF3 parental, KLF5 inhibitor, IEC-6 cytotox, Ba/F3 V617F tox, APP 5UTR inh)
NC(=O)COc1ccc(/C=N\NC(=O)c2ccc(-c3ccccc3)cc2)cc1	none (no result: BaF3 parental, Ba/F3 V617F tox, APP 5UTR inh)
COc1cc(C(=O)OCC(C)=O)ccc1OCc1c(C)noc1C	Ba/F3 V617F tox 38.9 | BaF3 tox 2 inactive | JAK2V617F conf 25.6
COC(=O)C(C(=O)OC)C(C)C(C(=O)OC)C(=O)OC	Ba/F3 V617F tox 61.0 | BaF3 tox 2 inactive | JAK2V617F conf inactive
Cc1ccc(S(=O)(=O)N(CCCN2CCCC2=O)Cc2cc3c(C)ccc(C)c3[nH]c2=O)cc1	Ba/F3 V617F tox 61.6 | BaF3 tox 2 inactive | JAK2V617F conf inactive
CC(C)c1ccc(N(CC(=O)NC2CCCCC2)C(=O)CCC(=O)Nc2ccccn2)cc1	none (no result: BaF3 parental, Ba/F3 V617F tox, APP 5UTR inh)
CC(C)c1ccc(NC(=O)C(c2ccc3c(c2)OCO3)N2CCN(C(=O)c3ccco3)CC2)cc1 (centres undefined)	none
Cc1ccc(N(C(=O)c2csnn2)C(C(=O)NC2CCCCC2)c2cccnc2)cc1C (centres undefined)	none (no result: BaF3 parental, Ba/F3 V617F tox, APP 5UTR inh)
CCCOc1ccc(Cc2nc(N)nc(N)n2)cc1	Ba/F3 V617F tox 40 | BaF3 tox 2 inactive | JAK2V617F conf inactive
CCN(CC)c1ccc(/C=N/Nc2nc3ccccc3[nH]2)cc1	IEC-6 cytotox 41.1, Ba/F3 V617F tox 49.8 | BaF3 tox 2 inactive | JAK2V617F conf 64.3
Cc1cc(SCC(=O)Nc2cccc(S(=O)(=O)NC3=NCCCCC3)c2)c(C)cc1Br	Ba/F3 V617F tox 25.5 | BaF3 tox 2 inactive | JAK2V617F conf 30.9
OC1(c2ccc(OC(F)F)cc2)CSC(=Nc2cccnc2)N1C1CC1 (centres undefined)	Ba/F3 V617F tox 28.8 | BaF3 tox 2 inactive | JAK2V617F conf 30.6
COC(=O)c1ccc(N=Cc2c(C(F)(F)F)[nH][nH]c2=O)cc1	none
Cc1nc2c(=O)n(C)c(=O)n(C)c2nc1Cl	Ba/F3 V617F tox 39, APP 5UTR inh 46 | BaF3 tox 2 inactive | JAK2V617F conf 62
Cc1ccccc1N1CCN(C2CCCN(C(=O)CCc3c(C)noc3C)C2)CC1 (centres undefined)	none (no result: BaF3 parental, Ba/F3 V617F tox, APP 5UTR inh)
C#CCOCCOCCOCCNc1nc(N2CCN(C(=O)CCCCCCCCCCNC(=O)[C@H](CCCCN)n3cc(CCCC(=O)O)nn3)CC2)nc(N2CCN(C(=O)CCCCCCCCCCNC(=O)[C@H](CCCN=C(N)N)n3cc(C[C@@H](C)CC)nn3)CC2)n1	none (no result: BaF3 parental, KLF5 inhibitor, IEC-6 cytotox, Ba/F3 V617F tox, APP 5UTR inh)
COCCNC(=O)CN(C(=O)c1ccc(N2CCCC2)nc1)c1ccc(F)c(Cl)c1	none (no result: BaF3 parental, Ba/F3 V617F tox, APP 5UTR inh)
OCCn1ccc(-c2ccccc2OCc2ccc(F)cc2)n1	none (no result: BaF3 parental, Ba/F3 V617F tox, APP 5UTR inh)
CC(=O)n1cc(N(C(=O)CCl)c2ccc([N+](=O)[O-])cc2)c2ccccc21	Ba/F3 V617F tox 63 (no result: APP 5UTR inh) | BaF3 tox 2 46 | JAK2V617F conf 100
CCCc1nc2c(sc3nc4c(cc32)COC(C)(C)C4)c(=O)n1Cc1ccco1	none
CCC(C)C(=O)Nc1c2c(nc3c1CCC3)CCCC2 (centres undefined)	Ba/F3 V617F tox 32 | BaF3 tox 2 inactive | JAK2V617F conf inactive
O=C(NC1C=CS(=O)(=O)C1)c1sc2ccccc2c1Cl (centres undefined)	Ba/F3 V617F tox 27.0 | BaF3 tox 2 inactive | JAK2V617F conf 58.8
C=CCc1cccc(/C=N/NC(=O)CNc2cccc3ccccc23)c1O	none
COc1ccc(-n2nnnc2S(=O)(=O)Cc2ccc(C(=O)O)cc2)cc1	none
Cc1ccc(-n2ncc3c2CC(C)(C)CC3NC(=O)CCN2CCCCC2=O)cc1 (centres undefined)	none (no result: BaF3 parental, Ba/F3 V617F tox, APP 5UTR inh)
COc1ccc(N2CCc3c(C)nc4c(OC)cc(OC)cc4c32)c(OC)c1	Ba/F3 V617F tox 48.0 | BaF3 tox 2 inactive | JAK2V617F conf 64.3
Cc1ccc(NC(=O)C(=Cc2ccc(C(=O)O)cc2)C(=O)Nc2ccc(C)cc2C)c(C)c1	Ba/F3 V617F tox 36 (no result: APP 5UTR inh) | BaF3 tox 2 inactive | JAK2V617F conf 61
O=S1(=O)C=C(Sc2nnc(-c3ccccc3)o2)c2ccccc21	Ba/F3 V617F tox 34.5, APP 5UTR inh 95.8 | BaF3 tox 2 94.0 | JAK2V617F conf 98.4
CC(NCc1ccc(S(N)(=O)=O)cc1)C(=O)Nc1ccc([N+](=O)[O-])cc1Cl (centres undefined)	none
